L929 necroptosis: blocks zVAD induced death of L929 cells; L929 zVAD necroptosis rescue, ATP luminescence, 24 h; with zVAD 60 µM; viability rescue, % at 10 µM; hit rate 0.38% among 220,000; AID 1377;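 active = activation, scaled between plate controls, above about 75%, limit read from the data; inactive = activation under that limit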;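 also: 0% = zVAD with DMSO and 100% = DMSO alone without zVAD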
HSF1 activator: increases HSF-1 driven luciferase reporter signal | hit rate 1.7% among 300,000 | AID 504408 | NIH3T3-HGL HSF-1 luciferase reporter, MG132, 8 h; 100% = twice DMSO control signal | activation, % at 9 µM;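 active = mean replicate activation of at least 50% with a set share of replicates each reaching 50%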;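 also: 0% = median of the neutral control wells and 100% = twice that signal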
Hsp70 act: transcriptional activators of Hsp70. hit rate 0.04% among 200,000. HeLa Hsp70 promoter luciferase reporter, luminescence; scaled: vehicle 0, proteasome-inhibitor control 100%. activation, % at 10 µM. AID 1203;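 active = activation above the mean across all tested compounds plus 3 SD, cutoff set per campaign, cut at about 5.5% in these data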;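 also: 100% = MG132 at 30 µM as the positive control and 0% = DMSO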
TNF necrop inh: blocks TNF-alpha induced death of Jurkat FADD-/- cells; Jurkat FADD-/- TNF necroptosis rescue, ATP luminescence, 24 h; 0 = TNF only, 100 = no-TNF cells; activation (protection from cell death), % at 10 µM; hit rate 0.068% among 220,000; AID 463075;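 active = activation, meaning protection from cell death, of at least 50% relative to plate controls; inactive = activation below 50%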;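 also: necroptosis triggered by 40 ng/mL TNF-alpha added together with compound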
Active calls of the source: *; . = no result shown. Only some compounds are listed: those with a hit (about 1.9% of all), similar ones and a draw of the others.

SMILES	L929 necroptosis	HSF1 activator	Hsp70 act	TNF necrop inh
COc1ccc(-c2nc3ccccc3n2OCC(=O)O)cc1	-0.1	32.2	-0.2	-2.3
Cc1cc(C(=O)N/N=C/C=C/c2ccccc2)n[nH]1	31.1	7.9	.	24.9
Cc1cc(C(=O)CSc2nc3ccccc3[nH]2)c(C)n1C	1.5	70.8*	0.2	0.4
O=C(CN1CCN(Cc2ccccc2Cl)CC1)N=Nc1c(O)[nH]c2ccccc12	0.8	52.1*	0.1	0.7
Cc1nc2sc(-c3ccccc3)cc2c(=O)[nH]1	-1.4	25.4	-0.4	-4.9
CN1C(=O)C2(c3ccccc31)N(C)CC(c1ccccn1)C21SC(=S)N(Cc2ccco2)C1=O (centres undefined)	0.4	84.9*	-0.4	-3.2
CCSc1nc(-c2ccc(OC)cc2)cc(-c2ccccc2)c1C#N	-0.3	9.9	-0.2	-0.7
CCOC(=O)C1CCN(C(=O)CCCn2nc(C)c3c(C)n(-c4ccc(C)cc4)nc3c2=O)CC1	.	-15.3	.	.
C=CCn1cccc(C(=O)Nc2ccc(C)c(C)c2)c1=O	.	44.9	.	.
O=C(NCC1COc2ccccc2O1)c1ccc(Cl)cc1 (centres undefined)	0.7	62.2*	0.1	1.9
Cc1ccc(NC(=O)CCc2c(C)nn(-c3ccc(N4CCCCC4)nn3)c2C)cc1C	.	56.0*	.	.
O=C(NC1CCSC1=O)C1CC(=O)N(c2ccc(F)cc2)C1 (centres undefined)	.	-2.5	.	.
Cc1cccc(C(=O)Nc2nnc(Cc3ccccc3)s2)c1	.	23.0	.	.
Cc1[nH]c2ccccc2c1C(=O)C(=O)Nc1ccc2c(c1)OCO2	.	31.8	.	.
CCn1nc(C)c(CNC(=O)CC2C(=O)NCCN2CC(C)(C)C)c1C (centres undefined)	1.2	-5.5	-0.4	0.4
Cc1cccc(NC(=O)CSc2nc3nc(C)cc(C)n3n2)c1	.	-0.6	.	.
CCCN1CCN(C(=O)c2oc3c(Cl)cccc3c2C)CC1	.	-6.6	.	.
Cc1ccc(SCc2cc(=O)[nH]c(N3CCN(Cc4ccccc4)CC3)n2)cc1	0.5	-10.4	-0.2	-0.6
CSS(=O)(=O)c1cccc2cccnc12	0.6	77.5*	.	-1.3
O=[N+]([O-])c1ccc(Cl)c(/C=N/n2c(-c3ccncc3)n[nH]c2=S)c1	46.5	242.8*	.	-0.7
CCOC(=O)c1nnn(CC(=O)N2N=C(c3ccc(Cl)cc3)CC2c2ccccc2)c1C(=O)OCC (centres undefined)	-0.9	52.4*	-0.1	-0.9
CC(/C=N/NC(=O)c1ccccc1C)=C\c1ccccc1	.	6.7	.	.
O=C(Nc1cccn2ncnc12)C(F)(F)F	-0.4	63.3*	-0.3	0.6
O=C(O)/C=C/S(=O)(=O)c1ccc2ccccc2c1	0.8	2.3	.	0.3
O=C(/C=C/c1ccc2c(c1)OCO2)Nc1ccc(Cl)cn1	32.0	84.8*	0.2	16.1
SMILES	L929 necroptosis	HSF1 activator	Hsp70 act	TNF necrop inh
CCN(CC)C(=O)COc1coc(CN2CCN(c3ccccc3)CC2)cc1=O	.	7.1	.	.
COc1ccc2[nH]c(C(=O)Nc3cccc(C)n3)cc2c1	2.7	60.6*	.	-2.8
CCn1c(O)c(N=NC(=O)c2cccs2)c2ccccc21	12.0	63.3*	-0.3	-0.5
COc1ccc(CNC(=O)CN(c2ccccc2)S(=O)(=O)c2ccccc2[N+](=O)[O-])cc1	4.3	-13.7	-0.3	0.6
CSc1nc(NC(C)=O)nc(C)c1Br	-0.8	0.1	-0.1	-2.2
COc1cccc(N=Cc2c(O)c3ccccc3oc2=O)c1	.	3.4	.	.
Cc1ccc(C(=O)Oc2oc(-c3ccccc3)nc2C=Nc2ccc(N(C)C)cc2)cc1	0.9	143.8*	-0.1	1.1
CC(C)(C)C(=O)/C(=C/c1ccc(Cl)cc1)n1cncn1	.	150.3*	.	.
CCOc1ccc(NC(=O)CN(C)C(=O)CC(NC(=O)c2ccccc2)c2ccccc2)cc1OCC (centres undefined)	.	-1.9	.	.
Cc1ccc(O)c(-c2cc(-c3cccc(Br)c3)n[nH]2)c1	3.9	66.8*	0.1	-9.2
COc1ccc(-c2c(C)nn3c(NC4CCCC4)cc(C)nc23)cc1OC	.	61.9*	.	.
CCn1cc([N+](=O)[O-])c(C(=O)Nc2nc(-c3ccc(C)cc3)c(C)s2)n1	0.2	3.2	-0.4	-0.7
CCOC(=O)c1ccc(N=Cc2c(O)c3ccccc3oc2=O)cc1	.	-14.8	.	.
N#Cc1cc2c([nH]c1=S)CCCCCC2	0.5	5.2	-0.4	-2.9
Cc1ccc(CCNC(=O)Cn2cccc2)cc1	0.0	51.6*	-0.2	-0.5
Cc1ccc(-n2cc(CNCCc3cscn3)c(-c3ccc(F)cc3)n2)cc1	0.3	7.2	-0.2	6.0
N#Cc1ccccc1S(=O)(=O)N1CCN(C(=O)C2CCCC2)CC1	.	10.9	.	.
C=C(C)CSc1nnc2n(Cc3ccccc3)c(=O)c3c4c(sc3n12)CCC4	2.4	-12.4	0.3	50.8*
O=C(NCc1ccc(F)cc1)c1ccc2c(c1)S(=O)(=O)c1ccccc1C2=O	.	2.1	.	.
CCOC(=O)CNC(=O)CSc1ncnc2c1nnn2-c1ccc(F)cc1	-0.5	95.5*	-0.2	-1.5
O=C(NCc1ccc(N2CCCC2=O)cc1)Nc1cccc2ccccc12	0.5	11.2	-0.2	-0.8
CCCCn1cnc2sc(-c3ccccc3)cc2c1=O	0.9	56.3*	0.1	5.3
COc1ccccc1-n1cc(C(=O)NCC(=O)N2CCN(c3ccccc3)CC2)c2ccccc2c1=O	0.6	8.4	-0.1	-0.1
Cc1cc(F)c(F)c(C(=O)N2CCOCC2)c1Cl	0.1	61.8*	-0.2	-2.7
Clc1ccc(N=c2ssnc2Cl)nc1	0.3	130.1*	-0.3	-9.4
SMILES	L929 necroptosis	HSF1 activator	Hsp70 act	TNF necrop inh
CCOC(=O)C1=C(C)N=c2s/c(=C/c3cccc([N+](=O)[O-])c3O)c(=O)n2C1c1cc(OC)c(OC)c(OC)c1 (centres undefined)	.	57.7*	.	.
COc1ccc(C2=NN(c3ccccc3)C(c3ccc(OC)c(OC)c3)C2)cc1 (centres undefined)	.	70.5*	.	.
CC(Sc1nc2ccccc2c(=O)n1CC1CCCO1)C(=O)Nc1ccc(S(N)(=O)=O)cc1 (centres undefined)	.	55.8*	.	.
CCC(C)(C)NC(=O)C(c1cccc(OC)c1OC)N(Cc1ccc(OC)cc1)C(=O)CCC(=O)Nc1cc(C)on1 (centres undefined)	.	59.9*	.	.
Cc1cccc(C(C)C)c1NC(=O)C(C)OC(=O)Cn1cnc2c1c(=O)n(C)c(=O)n2C (centres undefined)	.	-14.3	.	.
Cc1csc(/C(=N\O)c2csc(C)n2)n1	-0.1	-8.3	-0.3	-3.3
Cc1ccc(NC(=O)N2N=C(c3ccc(F)cc3)CC2c2ccc(F)cc2)cc1 (centres undefined)	-0.1	7.9	-0.1	1.3
Cc1c(N2C(=O)CSC2c2ccc(F)cc2)c(=O)n(-c2ccccc2)n1C (centres undefined)	-0.3	-4.3	.	2.1
CC#CC[N+](C)(C)CCCCCCCCCCCC	0.1	88.5*	-0.4	-3.7
O=C1CC(c2ccccc2)n2nc(NC(=O)c3ccccc3)nc2N1 (centres undefined)	0.6	63.8*	-0.1	-2.5
CC(C)c1cccc(C(C)C)c1NC(=O)COC(=O)C1=COCCO1	1.9	2.8	0.0	1.1
CCOC(=O)C1=C(C)OC(N)=C(C#N)C1c1cc2c(cc1[N+](=O)[O-])OCO2 (centres undefined)	-0.8	6.7	0.2	-4.7
